Where “and” joins values, the source holds several entries; their conditions need not be identical. Equal entries are not always repeated. Entries with a potency or affinity are not part of this list.
Key:
Klebsiella pneumoniae = details: Concentration 32 ug.mL-1, ASSAY_TEST Inhibition of Bacterial Growth, detection method Absorption (OD600), MEDIA CAMHB, plate type 384well, NBS, CORNING #3640, time 18 hr
Candida albicans = details: 32 ug/mL
Cryptococcus neoformans = details: Concentration 32 ug.mL-1, ASSAY_TEST Inhibition of Fungal Growth, detection method Resazurin, Absorption (OD600-OD570), plate type 384well, NBS, CORNING #3640

| Compound | Inhibition (Klebsiella pneumoniae) | Inhibition (Candida albicans) | Inhibition (Cryptococcus neoformans) | Inhibition (Klebsiella pneumoniae; 32 ug/mL) | Inhibition (Cryptococcus neoformans; 32 ug/mL) |
| --- | --- | --- | --- | --- | --- |
| Cc1ccc(C2CC2(N)C(=O)O)cc1.Cl (stereo not given) | 13.97% | 1.46% | -7.69% |  |  |
| N#CC1=C(N)Oc2ccc3ccccc3c2C1c1ccc(O)cc1 (stereo not given) | 11.07% | 2.93% | -36.73% |  |  |
| NOC(=O)C1CCN(Cc2ccccc2)CC1 | 4.34% | 1.62% | -5.93% |  |  |
| Cc1ccc(S(=O)(=O)N[C@H]2CC[C@H](O)CC2)cc1 | 11.86% | 0.9% | -40.23% |  |  |
| N#Cc1c(-c2ccccc2)c2ccc3ccccc3c2oc1=O | 8.94% | 3.25% | -60.47% |  |  |
| CN(C)c1nc(N)c(C#N)cc1C#N.Cl |  | 3.18% and 2.67% |  | -3.22% and 8.57% |  |
| COc1ccc2cc(C3C(C(C)=O)=C(C)Oc4nc5c(c(N)c43)CCC5)c(Cl)nc2c1 (stereo not given) | 0.03% | 12.4% | -0.43% |  |  |
| N#Cc1cc2c(N)c3c(nc2nc1Cl)CCCC3 | 24.47% | 2.63% | -42.44% |  |  |
| COc1ccc(-c2c(C#N)c(=O)oc3c2ccc2ccccc23)cc1 |  | 2.65% and 6.62% |  | 4.75% and -0.52% |  |
| COc1ccc2cc(C3C4=C(CC(C)(C)CC4=O)Oc4nc5c(c(N)c43)CCCC5)c(Cl)nc2c1 (stereo not given) | 5.45% | 7.25% | -9.09% |  |  |
| COC1=C(C#N)CC(C)C(=O)N1 (stereo not given) | 6.94% | 1.01% | -33.52% |  |  |
| N#CCC(=C(C#N)C#N)c1ccccc1 | 11.23% | 5.35% | -3.99% |  |  |
| C#CCNc1nc(NCCCC2CCN(Cc3ccccc3)CC2)c(C#N)cc1C#N.Cl | -17.1% | 1.71% | -40.38% |  |  |
| Nc1c2c(nc3ccc([N+](=O)[O-])cc13)CCCC2 | 16.59% | 2.09% | -74.97% |  |  |
| Cn1c(CO)cc2cc(OCCCC3CCN(Cc4ccccc4)CC3)ccc21 | -2.86% | 2.07% | -53.31% |  |  |
| C#CCN(C)c1nc(NCC2CCN(Cc3ccccc3)CC2)c(C#N)c(-c2ccccc2)c1C#N.Cl | 9.81% | -0.67% | 16.69% |  |  |
| COc1ccccc1C1C(C#N)=C(N)Oc2[nH]nc(C)c21 (stereo not given) | 0.76% | 2.02% | -7.07% |  |  |
| CC(C)CC(C)NNC(=O)c1cc2ccccc2[nH]1 (stereo not given) | -2.7% | -0.37% | -6.14% |  |  |
| Cc1ccc(/C=N/NC(=O)c2c[nH]c3ccccc23)cc1 | 10.41% | 1.17% | -0.49% |  |  |
| CCOC(=O)c1cc(C#N)c(N)nc1C | 5.86% | 2.73% | -17.38% |  |  |
| CC(=O)Nc1nn(C)c2nc3nc4c(c(N)c3cc12)CCCC4 |  |  |  | 12.62% and 9.74% |  |
| O=C(O)C(=Cc1ccccc1)NC(=O)c1ccccc1 | 27.9% | 0.44% | -6.77% |  |  |
| C#CCNc1cccc(F)n1 | 9.96% | -0.33% | -45.04% |  |  |
| N#CC1=C(Cl)Oc2c(ccc3ccccc23)C1c1cccc([N+](=O)[O-])c1 (stereo not given) | 4.09% | 6.77% | -37.01% |  |  |
| Cc1nn(-c2ccccc2)c2ncnc(Nc3ccccc3)c12 | 14.62% | 0.48% | -2.23% |  |  |
| CCOC(=O)c1cc2ccccc2[nH]1 | 16.5% | 2.42% | -5.94% |  |  |

| Compound | Inhibition (Klebsiella pneumoniae) | Inhibition (Candida albicans) | Inhibition (Cryptococcus neoformans) | Inhibition (Klebsiella pneumoniae; 32 ug/mL) | Inhibition (Cryptococcus neoformans; 32 ug/mL) |
| --- | --- | --- | --- | --- | --- |
| O=C(O)/C(=C\c1ccccc1)NC(=O)c1ccccc1 | 17.85% | 1.39% | -3.88% |  |  |
| N#Cc1c(N)nc(S)c(C#N)c1-c1ccccc1 | 24.85% | 0.7% | 1.04% |  |  |
| C#CCN(C)c1nc(N)c(C#N)cc1C#N |  |  |  | 17.2% and 7.82% |  |
| N#CC1=C(Cl)Oc2c(ccc3ccccc23)C1c1ccccc1[N+](=O)[O-] (stereo not given) | 5.03% | 3.33% | -51.56% |  |  |
| Cc1[nH]c2ccc(OCc3ccccc3)cc2c1C(=O)NN | 5.83% | 1.23% | -5.65% |  |  |
| CCOC(=O)N/N=C/c1ccccc1 | 8.83% | 4.9% | -5.96% |  |  |
| COc1ccc(C2c3c(ccc4ccccc34)OC(=NBr)C2(Br)C#N)cc1OC (stereo not given) | 4.11% | 18% | -72.67% |  |  |
| c1ccc(CNc2ncnc3c2cnn3-c2ccccc2)cc1 | -0.11% | 0.45% | -6.46% |  |  |
| COc1cccc(C2c3c(ccc4ccccc34)OC(=N)C2(Br)C#N)c1 (stereo not given) |  |  |  | 14.84% and 5.04% |  |
| N#Cc1cc(C#N)c(Cl)nc1N | -13.03% | 2.15% | -5.53% |  |  |
| N#CC1(Br)C(=NBr)Oc2ccc3ccccc3c2C1c1ccccc1[N+](=O)[O-] (stereo not given) | 5.57% | 4.94% | -80.32% |  |  |
| C#CCN(C)c1nc(OC)c(C#N)c(-c2ccccc2)c1C#N | 15.23% | 4.58% | -56.39% |  |  |
| N#Cc1c(N)nc(N)c(C#N)c1-c1ccccc1 | 13.82% | 1.47% | -29.88% |  |  |
| COc1ccc2nc(Cl)c(C=O)cc2c1 |  |  |  | -0.34% and -2.5% | -8.56% and -8.89% |
| CNN=C1N=C(SCc2ccccc2)SC1=O | 8.63% | -0.64% | -3.27% |  |  |
| COc1nc(NC(C)=O)c(C#N)c(-c2ccccc2)c1C#N | 12.51% | 2.3% | -37.64% |  |  |
| O=Cc1c[nH]c2ccccc12 [3-FORMYLINDOLE] | 22.42% | 1.76% | -4.21% |  |  |
| C=CCNc1nc(N)c(C#N)cc1C#N | 12.19% | 3.01% | -39.35% |  |  |
| COc1ccc(CNNC(=O)c2cc3ccccc3[nH]2)cc1 | -6.62% | 0.44% | -2.55% |  |  |
| N#Cc1cc2c(N)c3c(nc2nc1N1CCCCC1)CCCC3 | 18.01% | 1.35% | -98.63% |  |  |
| NNC(=O)Cc1c[nH]c2ccccc12 | 17.86% | 3.51% | -6.14% |  |  |
| CCOC(=O)C1=C(C)Nc2nc3c(c(N)c2C1c1ccc([N+](=O)[O-])cc1)CCCC3.Cl (stereo not given) | 18.29% | 1.72% | -58.17% |  |  |
| CN(N=O)C(=O)NC1(C(=O)O)CC1c1ccccc1 (stereo not given) | 23.72% | 1.7% | -0.92% |  |  |
| C#CCN(C)c1nc(N(C)CC#C)c(C#N)cc1C#N | 11.71% | 2.14% | -56.65% |  |  |
| Cl.Nc1c2c(nc3c1C(c1c(Cl)cccc1Cl)c1ccc4ccccc4c1O3)CCCC2 (stereo not given) | 3.98% | -1.11% | -3.69% |  |  |
| N#CC1=C(N)Oc2ccc3ccccc3c2C1c1cccc([N+](=O)[O-])c1 (stereo not given) | 6.14% | 10.7% | -44.61% |  |  |

| Compound | Inhibition (Klebsiella pneumoniae) | Inhibition (Candida albicans) | Inhibition (Cryptococcus neoformans) | Inhibition (Klebsiella pneumoniae; 32 ug/mL) | Inhibition (Cryptococcus neoformans; 32 ug/mL) |
| --- | --- | --- | --- | --- | --- |
| C#CCN(C)c1nc(OC)c(C#N)cc1C#N | 1.2% | 2.65% | -43.21% |  |  |
| C#CCNc1ncc(C#N)c(N)n1 | 3.55% | 2.29% | -34.7% |  |  |
| C#CCN(Cc1ccccc1)c1nc(N)c(C#N)c(-c2ccccc2)c1C#N | -5.74% | 2.73% | -25.11% |  |  |
| Cc1ccc(CNNC(=O)c2c[nH]c3ccccc23)cc1 | 5.46% | -1.04% | -5.03% |  |  |
| CC(C)(C)OC(=O)Nc1ccc(Br)cn1 | 23.74% | 1.83% | -55.05% |  |  |
| CC(=NNC(N)=O)c1c[nH]c2ccccc12 | 10.53% | 5.46% | -5.64% |  |  |
| CNCc1cc2ccccc2n1C.Cl | 8.53% | 1.26% | -5.12% |  |  |
| Cn1ccnc1C1C(C#N)=C(N)Oc2c1ccc1cccnc21 (stereo not given) | 9.74% | 0.91% | -53.28% |  |  |
| CCCCNNC(=O)c1cc2ccccc2[nH]1 | -6.75% | -0.51% | -1.71% |  |  |
| COc1ccc(-c2cc(-c3cc4ccc(F)cc4nc3Cl)cc(=O)[nH]2)cc1 | -16.09% | 1.94% | -21.89% |  |  |
| Cc1ccc2[nH]c(=O)c(C=O)cc2c1 | 6.41% | 1.79% | 4.75% |  |  |
| C#CCN(C)c1nc(NCC2CCN(Cc3ccccc3)CC2)c(C#N)c(-c2ccccc2)c1C#N | 6.45% | 0.51% | -3.47% |  |  |
| C#CCNc1[nH]c2ccc(O)cc2c1C#N | 14.34% | 1.86% | -54.9% |  |  |
| COc1cccc(C2c3c(nc4c(c3N)CCCC4)Oc3ccc4ccccc4c32)c1 (stereo not given) | 7.83% | -0.15% | -0.19% |  |  |
| CCOC(=O)C1=C(C)OC(N)=C(C#N)C1c1ccc(F)cc1 (stereo not given) | 13.44% | 1.48% | -57.32% |  |  |
| NNC(=O)c1cc2ccccc2n1Cc1ccccc1 | -14.14% | -0.41% | -2.53% |  |  |
| CC#CCN(Cc1ccccc1)c1nc(N)c(C#N)c(-c2ccccc2)c1C#N | -4.62% | 3.12% | -26% |  |  |
| O=C(N/N=C/Cc1ccccc1)c1cc2ccccc2[nH]1 | 10.16% | -1.49% | -3.25% |  |  |
| CCOC(=O)c1cc2c(N)c3c(nc2nc1C)CCCC3 | -0.45% | 0.86% | -82.76% |  |  |
| O=C(NNCc1ccco1)c1cc2ccccc2[nH]1 | 1.78% | -0.84% | -3.8% |  |  |
| Br.C#CCNCC | 7.82% | 3.14% | -9.78% |  |  |
| O=C(Cc1c[nH]c2ccccc12)NN=Cc1ccccc1 | -6% | -0.87% | -1.93% |  |  |
| Cc1ccc(C2C(C#N)=C(N)Oc3c2ccc2ccccc32)cc1 (stereo not given) | 1.87% | -0.54% | -6.98% |  |  |
| CCOC(=O)c1c(C)nc2nc3c(c(N)c2c1-c1ccc(OC)cc1)CCCCCC3 | 2.79% | -1.03% | -97% |  |  |
| C#CCN(C)c1cc(C)nc(C)n1 | 18.17% | 5.55% | -42.1% |  |  |
| O=C1NC(=O)C(=Cc2ccccc2)N1 | 12.73% | -0.05% | -1.42% |  |  |

From ChEMBL document CHEMBL4513135, “CO-ADD screening of IQOG CSIS (Spain) compounds”
